# ± gives the standard deviation.
# Tested on: MILI (PIWIL2) piRISC loaded with piRNA #1 (26 nt)
# Test: pre-steady-state target cleavage rate (min^-1); guide: piRNA #1 5'p-UGAGGUAGUAGGUUGUAUAGUAUCCA; MIWI and MILI are mouse PIWI proteins and EfPiwi is from a freshwater sponge; tags in brackets are library labels; higher = faster piRNA-guided slicing of the target
# Conditions: auxiliary factor: 500 nM mouse GTSF1
# In short: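 Three pooled Cleave-'n-Seq trials supplied the data, with k3 capped at 0.0001 min^-1. In each, […] transcribed, DNA-blocked target RNA library and 1 nM active affinity-purified piRISC with one synthetic guide reacted in HEPES–potassium acetate buffer at 33 °C for 0–8 or 0–960 min, with or without 500 nM GTSF1 partner protein. Uncleaved targets were sequenced and normalised to depth and to weakly complementary targets. A burst-and-steady-state fit provided the pre-steady-state cleavage rate.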
# 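Also: 1 nM active piRISC with 0.1 nM target library at 33 °C single turnover.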
row,Sequence,pre-steady-state target cleavage rate
1,GGAGACCUUACUUUACAACGUACUACCUCA,0.0199 ± 0.0047
2,GGAGUGCAUACUAUACAACCUACUUCCUCA,0.00653 ± 0.0022
3,GGAGACCUAUGAUAUGAACCUACUACGUGA,< 0.0001
4,GGAGACCUAUGAUAUCAACGUACUAGCUCA,< 0.0001
5,GGAGACCUAUCUAUACAACCUACAUACCUCA,0.113 ± 0.015
6,GGAGACCAUACUUUACAACCUACAACCUCA,0.14 ± 0.018
7,GGAGACCUAUGUAUGACAACCUACUACCUCA,0.0123 ± 0.0037
8,GGAGACCUAACUAUACAUGCUACUACCUCA,0.0788 ± 0.013
9,GGAGACCUAUGUAUACAACCUAUCUACCUCA,0.0415 ± 0.01
10,GGAGACCUAACUAUUCAACCUACAACCUCA,0.129 ± 0.021
11,GGAGACCUAUGUUUACAACGUACUACCUCA,0.00618 ± 0.0026
12,GGAGACCUAUCUAUACAACCUACUAGCUGA,0.00493 ± 0.0036
13,GGAGACCUAACUUUACAACCUACUACCACA,0.109 ± 0.024
14,GGAGACCUUACUAUAGCAACCUACUACCUCA,0.127 ± 0.012
15,GGAGACCAUACUAUUCAAGCUACUACCUCA,0.182 ± 0.016
16,GGAGACGAUAGUAUACAACGUACUACCUCA,0.0209 ± 0.0035
17,GGAGACCUUACAAUAGAACCUACUACCUCA,0.0823 ± 0.01
18,GGAGACCUAUCUAUACAACCUACUUCCACA,0.0447 ± 0.011
19,GGAGACCUAUGAUAACAAGCUACAACCUCA,0.0095 ± 0.0029
20,GGAGACCUUACUAUACAACCUACUACGCUCA,0.256 ± 0.019

row,Sequence,pre-steady-state target cleavage rate
1,GGAGACCUAUGAAUACAACCUACUUCCUCA,0.00371 ± 0.0019
2,GGAGACCUAUGUAUACAACCUUCUACCACA,0.00445 ± 0.0026
3,GGAGACCUUACUUUACAACCAACUACCUCA,0.00491 ± 0.0033
4,GGAGACCUAUGUUACAACCUACUACCUCA,0.0425 ± 0.0076
5,GGAGACCUAUGAUAUCAAGCUACAACCUCA,0.00699 ± 0.0025
6,GGAGACCUAUCUAUACAACCUACAACCUGA,0.0151 ± 0.0061
7,GGAGACCUAUGUAUACAACGUUCUACCUCA,0.00392 ± 0.0018
8,GGAGACCUAUGUAUACAACCUACAACCUCA,0.0609 ± 0.0082
9,GGAGACCUAACUAUACAACCUACAACCUCA,0.108 ± 0.026
10,GGAGACCUUACAAUACAACCUACUACCACA,0.133 ± 0.015
11,GGAGACCUAUGAAUACAACGUACUACCUGA,0.00311 ± 0.0023
12,GGAGACCUAUGUAUAGAUCCUACUACCUCA,0.0611 ± 0.0081
13,GGAGACCUAACUAUAGAACGUACUACCUCA,0.00603 ± 0.0028
14,GGAGACCUAUCUUUACAACCUACUACCACA,0.105 ± 0.016
15,GGAGAGGAUAGUAUAGAACCUACUACCUCA,0.0708 ± 0.012
16,GGAGUGGAUACUUUACAACCUACUACCUGA,0.0844 ± 0.011
17,GGAGACGAAACUAUAGAACCUACUACCUCA,0.146 ± 0.014
18,GGAGACGAUUCUUUACAACCUACUACCUCA,0.152 ± 0.011
19,GGAGACCUAACAAUACAAGCUACUACCUCA,0.22 ± 0.029
20,GGAGUGGAUACUUUUCAACCUACUACCUCA,0.156 ± 0.0072
